Where two headings read alike, the source gives them in different places. Among all 13,000 compounds or so, about 3,200 (25%) showed an effect of 50% or more. This is one part of the list.
Tested on: P. falciparum stage V gametocytes
Parameters: BacTiter-Glo ATP luminescence viability of purified stage V gametocytes in 384-well plates, per cent inhibition versus DMSO
Conditions: 48 h, 5 µM, inhibitor

SMILES | % Inhibition | % Inhibition (% Inhibition)
CCNc1cc(C(=O)N[C@@H](Cc2ccccc2)[C@H](O)CNCc2cc(OC)cc(OC)c2)cc(N2CCCC2=O)c1 [TCMDC-134572] | -8.682% | –
NCC1CCCN1Cc1cccc(-c2ccc(-c3nc4cc(C(F)(F)F)ccc4[nH]3)s2)c1.O=C(O)C(F)(F)F (stereo not drawn) [TCMDC-132992] | 36.35% | –
Cc1cc2c(cc1C(F)(F)F)N(C(=O)Nc1cc(OCCN(C)C)cc(C(F)(F)F)c1)CC2 [TCMDC-139873] | 27.41% | –
O=C(NCc1ccc(Cl)c(Cl)c1)c1ccc(C2CCCN(Cc3ccc4nc[nH]c4c3)C2)cc1 (stereo not drawn) [TCMDC-133068] | 0.7535% | –
O=C(NC1CC1c1ccccc1)N(CCCn1ccnc1)Cc1csc(-c2ccc(CNCc3ccccc3)cc2)n1 (centres unmarked) [TCMDC-141644] | 86.73% | –
CC(=O)N(Cc1nc(-c2cc(C(F)(F)F)cc(C(F)(F)F)c2)cs1)c1c(C)cccc1C [TCMDC-135641] | 20.05% | –
Cc1ccc(NC(=O)c2ccnc(N3CCN(c4ccncc4)CC3)c2)cc1F [TCMDC-135102] | 18.96% | –
CN1CCN(CC(=O)Nc2cccc(-c3ccc(-c4nc5cc(F)ccc5[nH]4)s3)c2)CC1 [TCMDC-136986] | 9.75% | –
CNC(=O)c1ccc2[nH]cc(C3CCN(CC4CCN(C(=O)/C=C/c5ccc(Cl)c(Cl)c5)CC4)CC3)c2c1 [TCMDC-139980] | -32.3% | –
COc1ccc(CN2CCC(CNC(C)c3cccc4ccccc34)CC2)cc1 (stereo not drawn) [TCMDC-141341] | -19.33% | –
Cc1cccc2[nH]c(-c3ccc(-c4ccc(CN5CCN(c6ccncc6)CC5)cc4)cc3)nc12 [TCMDC-132919] | 17.4% | –
Cc1nc2ccc3ccc(CNc4ccc(C(=O)N[C@@H](CCC(=O)O)C(=O)O)c(F)c4)cc3c2c(=O)[nH]1 [TCMDC-138112] | -4.938% | –
O=C(CCNc1ccnc(NCC2CCCCC2)n1)Nc1ccccc1 [TCMDC-134707] | 16.22% | –
Cc1cnc(N2CCN(CCCN3CCCC3)CC2)nc1Oc1ccc(-n2ccnc2)cc1 [TCMDC-132207] | 28.92% | –
CC(=O)N1N=C(c2ccccc2)Sc2c1nc(-c1ccc(Cl)cc1)n2C(C)=O [TCMDC-125193] | 43.76% | –
Cc1nnc(-c2ccc3ccccc3c2)c2cn(-c3cccc([N+](=O)[O-])c3)nc12 [TCMDC-138592] | 4.043% | –
CCCC(C)Nc1nc(C)cc(N[C@@H](CC(C)C)C(=O)NCc2cccc(F)c2)n1 (some centres unmarked) [TCMDC-134768] | -55.2% | –
CO/C(=C\C=C\c1cc2cc(Cl)c(Cl)cc2[nH]1)C(=O)N[C@H]1CN2CCC1CC2 [TCMDC-139095] | -57.18% | –
CC[C@H]1CN2CC[C@H]1C[C@H]2[C@@H](O)c1cc(OCCCN(C)C)nc2ccc(OC)cc12 [TCMDC-131424] | 22.54% | –
Cc1c(Cn2ncc(N3CC(C)NC(C)C3)c(Cl)c2=O)cccc1NC(=O)Nc1ccc(-c2ccccc2)cc1 (centres unmarked) [TCMDC-141936] | -6.259% | –
COc1ccc(-c2nc(NC(=O)CSc3ccc([N+](=O)[O-])cc3)sc2C)cc1 [TCMDC-124323] | 91.56% | –
COc1ccc2nccc([C@@H](O)CN3CCC(NCCOc4ccc(F)cc4F)CC3)c2c1 [TCMDC-140645] | 94.72% | –
O=C(Nc1ccc(C(F)(F)F)cc1)Nc1ccccc1N1CCNCC1 [TCMDC-133726] | 29.85% | –

SMILES | % Inhibition | % Inhibition (% Inhibition)
NC1=NC2(CCCCC2)N(OCCCCCCN2C(=O)c3ccccc3C2=O)C(N)=N1 [TCMDC-140537] | 2.277% | –
COc1ccc2ncc(F)c(CCN3CCC(NCc4ccc5c(c4)CCO5)CC3)c2n1 [TCMDC-135491] | 11.83% | –
Brc1cnc(NC2=NCCN2)c(Br)c1 [TCMDC-131680] | 12.04% | –
CN(C)c1ccc(CN2CCC(NC(=O)c3ccc(-c4cccc(Cl)c4)s3)CC2)cc1 [TCMDC-134329] | -64.24% | –
Cc1nc(NCc2ccccc2)cc(NCC(O)c2ccc(O)cc2)n1 (stereo not drawn) [TCMDC-135163] | 19.67% | –
COc1cc2nc(N3CCC(CNC(=O)c4cccc5cc[nH]c45)CC3)nc(N)c2cc1OC [TCMDC-138184] | 101.1% | –
CCNc1cc(C(=O)N[C@@H](Cc2ccccc2)[C@H](O)CNCCC(C)c2ccccc2)cc(N2CCCC2=O)c1 (some centres unmarked) [TCMDC-141683] | 6.791% | –
N=C1N=C(N)NC2(CCCCC2)N1OCC1CCCCC1 [TCMDC-131617] | -29.76% | –
COc1cc(C(F)(F)F)c2cc(CNCCCNc3nc4ccccc4[nH]3)[nH]c2c1 [TCMDC-140014] | 33.56% | –
CCN1CCN(c2cc(C)c3cc(NC(=O)c4cccc(OC)c4)ccc3n2)CC1 [TCMDC-125573] | 10.75% | –
c1cncc(CN2CCCN(c3ccc4c(c3)CCN(Cc3ccc(-c5ncc[nH]5)cc3)CC4)CC2)c1 [TCMDC-136551] | -8.506% | –
COc1ccc(CN2CCC(NCc3cccc([N+](=O)[O-])c3)CC2)cc1 [TCMDC-141201] | 64.68% | –
CC[C@H]1CN2CC[C@H]1C[C@H]2[C@H](O)c1cc(-c2cccc(C)c2)nc2ccc(OC)cc12 [TCMDC-141191] | 44.26% | –
O=C(NC(Cc1ccccc1)C(=O)O)c1cc(=O)c2ccccc2o1 (centres unmarked) [TCMDC-131318] | 3.006% | –
Cc1nc(-c2ccc3c(c2)CCN(CCC2CCC(NC(=O)c4cc5cccc(Cl)c5[nH]4)CC2)CC3)no1 (stereo not drawn) [TCMDC-140071] | -33.37% | –
Cc1cc(C)c(C)c(S(=O)(=O)N2CCCCC(c3ccc(F)c(F)c3)=N2)c1C [TCMDC-135419] | -64.55% | –
O=C(Nc1cccc(-c2nc3ccccc3[nH]2)c1)c1cccc(NC(=O)c2ccco2)c1 [TCMDC-125185] | 18.17% | –
O=C(/C=C/c1ccc(Cl)c(Cl)c1)N1CCN(C(=O)Nc2cccc(C(F)(F)F)c2)CC1 [TCMDC-135944] | -35.14% | –
C=CCN1C(=O)C(C(C)=O)=C(O)C1c1ccccc1 (centres unmarked) [TCMDC-131675] | 0.4612% | –
N#Cc1ccc2c(c1)CN(CC[C@H]1CC[C@H](NC(=O)/C=C/c3c[nH]c4ccccc34)CC1)CC2 [TCMDC-139133] | – | 11.83%
O=S(=O)(Nc1ccc(CCN2CCC(N3CCCCC3)CC2)cc1)c1ccc2ccccc2c1 [TCMDC-134079] | 52.17% | –
CCCN1CCC(NCc2cn(C)nc2-c2ccc(Oc3ccccc3)cc2)CC1 [TCMDC-124676] | 46.58% | –
COc1ccc(-c2cccc(NC(=O)c3ccc(Cl)cc3)c2)cc1CN1CCC(O)CC1 [TCMDC-132606] | -74.32% | –

SMILES | % Inhibition | % Inhibition (% Inhibition)
COc1ccccc1N1CCN(Cc2c(O)ccc3cc(Br)ccc23)CC1 [TCMDC-123565] | 17.32% | –
Fc1cc(Cl)ccc1Nc1ccnc2cc(-c3ccc(CN4CCNCC4)o3)ccc12 [TCMDC-138394] | 83.09% | –
O=C(NC1CCCc2ccccc21)[C@@H]1CCCN1C(=O)c1ccc(O)c(-c2cccc([N+](=O)[O-])c2)c1 (some centres unmarked) [TCMDC-140798] | 18.58% | –
O=C(NCc1cccnc1)C(c1cc2ccccc2o1)N1CCN(C(c2ccccc2)c2ccccc2)CC1 (centres unmarked) [TCMDC-141023] | 15.45% | –
CN1CCN(S(=O)(=O)c2cccc(Nc3nccc(N(C)c4ccc5c(c4)nc(NC(=O)c4cccs4)n5C)n3)c2)CC1 [TCMDC-134378] | 79.98% | –
CC1(CCCCN2CCC(c3c[nH]c4cnccc34)CC2)C(=O)Nc2cccc(Cl)c21 (centres unmarked) [TCMDC-141177] | 63.64% | –
COc1ccc(-c2cccc(NC(=O)c3cccc(C#N)c3)c2)cc1CN1CCCC1 [TCMDC-132623] | 25.04% | –
CN(C(=O)/C=C/c1cc(C(F)(F)F)ccc1F)C1CCN(CCCCCNC(=O)/C=C/c2ccc(Cl)c(Cl)c2)C1 (centres unmarked) [TCMDC-139997] | 27.91% | –
O=C(N[C@H]1CCN(Cc2ccc(OC3CCN(Cc4ccccc4)CC3)c(Br)c2)C1)c1ccc(Cl)c(Cl)c1 [TCMDC-140286] | 18.35% | –
COc1ccc2c(NN=Cc3ccccn3)ccnc2c1 [TCMDC-142028] | -6.659% | –
CCOC(=O)Cn1ccc2c(NCc3ccccc3)nc(C)nc21 [TCMDC-137249] | 9.107% | –
CN1CCC(Oc2ccc(CN3CC[C@H](NC(=O)c4ccc(Cl)c(Cl)c4)C3)cc2Cl)C1 (some centres unmarked) [TCMDC-140276] | 27.21% | –
Oc1ccc(Cl)cc1Nc1nc(C(F)(F)F)nc2ccccc12 [TCMDC-125147] | -61.42% | –
CCOc1cc2ncnc(Nc3cc(Cl)c(Cl)c(Cl)c3)c2cc1OCC [TCMDC-131926] | 9.404% | –
CC(C)(C)OC(=O)N[C@@H](Cc1ccccc1)C(=O)Nc1cccc(-c2cccc(NC(=O)[C@H](Cc3ccccc3)NC(=O)OC(C)(C)C)c2)c1 [TCMDC-131873] | -20.04% | –
Cc1cccc2[nH]c(-c3cccc(-c4cccc(NC(=O)Nc5cccc(C#N)c5)c4)c3)nc12 [TCMDC-133194] | -35.1% | –
CC(=O)c1cccc(NC(=O)c2ccc(Cl)c(S(=O)(=O)N3CCc4ccccc43)c2)c1 [TCMDC-124431] | 4.693% | –
COc1cc(Nc2nccc(N3CCC(NC(=O)C(C)c4ccc(Cl)cc4)C3)n2)cc(OC)c1OC (centres unmarked) [TCMDC-133623] | 58.38% | –
CCOC(=O)c1[nH]c(-c2ccc(-c3ccccc3)cc2)nc1N [TCMDC-131797] | -4.943% | –
O=C(NCc1ccccc1)c1nn(CCCN2CCC(N3CCCC3)CC2)cc1-c1ccc(Cl)c(Cl)c1 [TCMDC-141728] | 73.12% | –
O=C(NCCCCN1CCC(c2ccc3c(c2OCCCO)CCCC3)CC1)c1ccc(-c2ccc(C(F)(F)F)cc2)cc1 [TCMDC-138743] | 141.9% | –
COc1ccccc1CNc1ccnc(NCCc2cccc(C(F)(F)F)c2)n1 [TCMDC-135117] | 62.08% | –

Source: paper PMC4552634, “A New Set of Chemical Starting Points with Plasmodium falciparum Transmission-Blocking Potential for Antimalarial Drug Discovery” (PLoS ONE, 2015)
